Growth data for 8 compounds are collected here from PubChem BioAssay (NCI).

Among the test systems are SR leukemia; RPMI-8226 leukemia; OVCAR-8 ovarian; OVCAR-5 ovarian; OVCAR-4 ovarian; SK-OV-3 ovarian; IGROV1 ovarian; OVCAR-3 ovarian; HS 578T breast; NCI/ADR-RES ovarian; T-47D breast; BT-549 breast; MDA-MB-435 melanoma; SW-620 colon; MCF7 breast; HCT-116 colon; HCC-2998 colon; KM12 colon.
Common to all, as to experiment: NCI-60 one-dose screen, 48 h (100 = growth as untreated, 0 = no growth, -100 = all killed)
Details in all cases: 10 µM unless noted

About 83,000 compounds went through this panel and 20% of them were active in at least one assay; those are over-represented in the sample as a whole.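 Cells were grown in 96-well plates and exposed to the test compound at a single concentration for 48 hours; results are reported as percent growth, with values below 10 considered active.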 Values without a mark were called inactive. The source made the active and inactive calls.

Take `CCOC(=O)C(=Cc1cccc(C#N)c1)C(=O)OCC`: the growth with SR leukemia was 7.73% (active); in the test on RPMI-8226 leukemia, 15.1%; with OVCAR-8 ovarian, 71.6%; in the test with OVCAR-5 ovarian it was 60.1%; in the test on OVCAR-4 ovarian, 88.2%; with SK-OV-3 ovarian, 91.3%. For the same compound, the growth in the test with IGROV1 ovarian is 59.8%; in the test with OVCAR-3 ovarian, 61.2%; in the test with HS 578T breast, 93.9%; in the test on NCI/ADR-RES ovarian it was 47.6%; in the test with T-47D breast, 38.8%; with BT-549 breast it was 71.2%. Further, the growth in the test with MDA-MB-435 melanoma was 55.4%; with SW-620 colon, 27.9%; in the test with MCF7 breast it was 24.3%; with HCT-116 colon it was 20.9%; in the test on HCC-2998 colon, 110%; in the test with KM12 colon it was 54.8%.
Turning to `COc1cc2c3c(c1O)-c1ccccc1[C@@H]1OC(=O)N(CC2)[C@H]31`, the growth is 98.2% in the test with SR leukemia; 99.2% in the test on RPMI-8226 leukemia; 97.8% with OVCAR-8 ovarian; 116% in the test with OVCAR-5 ovarian; 105% with OVCAR-4 ovarian; 106% in the test with SK-OV-3 ovarian. Also, the growth with IGROV1 ovarian was 114%; in the test with OVCAR-3 ovarian, 115%; in the test with HS 578T breast it was 102%; in the test on NCI/ADR-RES ovarian, 104%; in the test on T-47D breast, 89.6%; in the test on BT-549 breast, 111%. The growth is 107% in the test with MDA-MB-435 melanoma; 105% with SW-620 colon; 90% with MCF7 breast; 99.3% with HCT-116 colon; 96.8% in the test on HCC-2998 colon; 108% in the test with KM12 colon.
`COc1cc(-c2nc3occn3c2-c2ccnc(NCCCNS(=O)(=O)c3ccccc3)n2)ccc1F`: the growth is 56.4% in the test with SR leukemia; 5.21% (active) in the test with RPMI-8226 leukemia; 21.9% in the test on OVCAR-8 ovarian; 111% in the test on OVCAR-5 ovarian; 33% in the test with OVCAR-4 ovarian; 59.2% with SK-OV-3 ovarian. Also, the growth is 49.8% in the test with IGROV1 ovarian; 66.2% with OVCAR-3 ovarian; 75.6% in the test on HS 578T breast; 20.5% in the test on NCI/ADR-RES ovarian; 8.36% (active) with T-47D breast; 29.7% in the test with BT-549 breast. Further, the growth is 9.04% (active) with MDA-MB-435 melanoma; 65.2% with SW-620 colon; 20.5% in the test on MCF7 breast; 34.3% in the test on HCT-116 colon; 69.1% in the test on HCC-2998 colon; 30% in the test on KM12 colon.
With `COc1cc(/C=N/Nc2ccccc2F)cc(OC)c1OC`, the growth is 90.9% with SR leukemia; 83.8% in the test on RPMI-8226 leukemia; 92% in the test with OVCAR-8 ovarian; 94.6% in the test with OVCAR-5 ovarian; 92.3% with OVCAR-4 ovarian; 111% in the test with SK-OV-3 ovarian. Moreover, the growth in the test with IGROV1 ovarian is 86.1%; in the test on OVCAR-3 ovarian it was 108%; with HS 578T breast it was 94.9%; with NCI/ADR-RES ovarian, 99.6%; with T-47D breast it was 67.7%; with BT-549 breast it was 96%. Besides, the growth with MDA-MB-435 melanoma is 94.3%; in the test with SW-620 colon, 93.6%; in the test with MCF7 breast, 78.3%; with HCT-116 colon, 84.5%; in the test with HCC-2998 colon, 108%; with KM12 colon, 86.3%.
Consider `N#Cc1c(-c2ccccc2)c(C#N)c2c(C#N)c(N)nn2c1N`, for which the growth in the test with SR leukemia is 2.65% (active); with RPMI-8226 leukemia it was 21.2%; in the test on OVCAR-8 ovarian it was 61.1%; in the test with OVCAR-5 ovarian, 78%; in the test with OVCAR-4 ovarian, 57.7%; in the test with SK-OV-3 ovarian, 62.2%. The growth in the test with IGROV1 ovarian was 31.9%; in the test on OVCAR-3 ovarian, 15.5%; in the test with HS 578T breast, 27.4%; in the test with NCI/ADR-RES ovarian, 29.9%; in the test on T-47D breast, 19.6%; with BT-549 breast it was 47.4%. In addition, the growth in the test on MDA-MB-435 melanoma is -39.6% (active); in the test on SW-620 colon, 25.4%; with MCF7 breast, 15.9%; in the test on HCT-116 colon it was 24.2%; with HCC-2998 colon, 61.4%; in the test with KM12 colon it was 24.4%.
Regarding `COc1cccc(C(=O)OCC(O)C(=O)NC23CC4CC(CC(C4)C2)C3)c1` (centres undefined), the growth was 88.9% in the test with SR leukemia; 101% in the test with RPMI-8226 leukemia; 95.3% in the test with OVCAR-8 ovarian; 100% with OVCAR-5 ovarian; 99.4% in the test on OVCAR-4 ovarian; 99.5% in the test on SK-OV-3 ovarian. For the same compound, the growth in the test on IGROV1 ovarian was 104%; in the test on OVCAR-3 ovarian it was 111%; in the test on HS 578T breast, 98.8%; in the test on NCI/ADR-RES ovarian it was 95.2%; in the test with T-47D breast it was 98.3%; with BT-549 breast, 102%. In addition, the growth is 97.6% in the test on MDA-MB-435 melanoma; 99.6% with SW-620 colon; 89.1% in the test on MCF7 breast; 96.7% with HCT-116 colon; 105% in the test with HCC-2998 colon; 108% in the test with KM12 colon.
For `O=C1/C=C/[C@@H](O)[C@@H]2C[C@@H](O)C[C@H]2/C=C/CCC[C@H](CCOCc2ccccc2)O1`, the growth with SR leukemia is -7.43% (active); in the test with RPMI-8226 leukemia it was 11.5%; with OVCAR-8 ovarian it was 9.04% (active); with OVCAR-5 ovarian, 8.12% (active); in the test with OVCAR-4 ovarian it was 25.8%; with SK-OV-3 ovarian, 31.3%. In addition, the growth is 15.1% with IGROV1 ovarian; -45.8% (active) in the test with OVCAR-3 ovarian; 23.8% in the test on HS 578T breast; 6.93% (active) with NCI/ADR-RES ovarian; 15.6% in the test with T-47D breast; 7.15% (active) with BT-549 breast. The growth with MDA-MB-435 melanoma is 7.86% (active); with SW-620 colon, -23.8% (active); with MCF7 breast, -10.3% (active); in the test with HCT-116 colon, -71.1% (active); in the test with HCC-2998 colon, 3.47% (active); in the test on KM12 colon, -60.5% (active).
Take `CC(=O)c1cc(-c2ccccc2N)n(-c2ccc3c(c2)OCO3)c1C`: the growth was 14% in the test with SR leukemia; 19.8% in the test on RPMI-8226 leukemia; 18.7% in the test on OVCAR-8 ovarian; 30% in the test with OVCAR-5 ovarian; 48.3% in the test on OVCAR-4 ovarian; 33.7% with SK-OV-3 ovarian. Further, the growth in the test on IGROV1 ovarian was 22%; in the test with OVCAR-3 ovarian, 5.55% (active); in the test with HS 578T breast it was 32.6%; with NCI/ADR-RES ovarian it was 13.1%; with T-47D breast, 71%; in the test on BT-549 breast, 1.13% (active). In addition, the growth was -43.6% (active) in the test with MDA-MB-435 melanoma; 29.2% in the test on SW-620 colon; 14.8% with MCF7 breast; 6.22% (active) with HCT-116 colon; 15.8% with HCC-2998 colon; 5.16% (active) in the test with KM12 colon.
